About 83,000 compounds went through this panel and 20% of them were active in at least one assay; those are over-represented in the sample as a whole.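 Step 1: grow cells in 96-well plates. Step 2: add test compound at a single concentration. Step 3: incubate 48 h. Step 4: record percent growth.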 Values without a mark were called inactive. Activity calls are given as the source filed them. The calls were made as follows: active = growth percent below 10; inactive = the rest.
How the values were obtained:
Assay in all cases: NCI-60 one-dose screen, 48 h (100 = growth as untreated, 0 = no growth, -100 = all killed)
Conditions in all cases: 10 µM unless noted
NCI-H23 lung = system: NCI-H23 lung
NCI-H226 lung = system: NCI-H226 lung
NCI-H322M lung = system: NCI-H322M lung
HOP-62 NSCLC = system: HOP-62 NSCLC
NCI-H460 lung = system: NCI-H460 lung
HOP-92 NSCLC = system: HOP-92 NSCLC
NCI-H522 lung = system: NCI-H522 lung
A549/ATCC NSCLC = system: A549/ATCC NSCLC
786-0 renal = system: 786-0 renal
COLO 205 colon = system: COLO 205 colon
DU-145 prostate = system: DU-145 prostate
K-562 leukemia = system: K-562 leukemia
MALME-3M melanoma = system: MALME-3M melanoma
MDA-MB-231 breast = system: MDA-MB-231 breast
RXF 393 renal = system: RXF 393 renal
SF-268 CNS = system: SF-268 CNS
SF-295 CNS = system: SF-295 CNS
SF-539 CNS = system: SF-539 CNS
UACC-257 melanoma = system: UACC-257 melanoma
M14 melanoma = system: M14 melanoma

SMILES	growth (NCI-H23 lung)	growth (NCI-H226 lung)	growth (NCI-H322M lung)	growth (HOP-62 NSCLC)	growth (NCI-H460 lung)	growth (HOP-92 NSCLC)	growth (NCI-H522 lung)	growth (A549/ATCC NSCLC)	growth (786-0 renal)	growth (COLO 205 colon)	growth (DU-145 prostate)	growth (K-562 leukemia)	growth (MALME-3M melanoma)	growth (MDA-MB-231 breast)	growth (RXF 393 renal)	growth (SF-268 CNS)	growth (SF-295 CNS)	growth (SF-539 CNS)	growth (UACC-257 melanoma)	growth (M14 melanoma)
O=[N+]([O-])c1cc(CCl)ccc1OCCBr	102%	94.8%	104%	105%	101%	98.6%	96.1%	104%	103%	107%	95.7%	115%	107%	108%	110%	101%	99.7%	97.9%	105%	98.3%
CC(C)CCNCC(C)(C)O	101%	111%	106%	95.5%	114%	96.6%	98.7%	105%	111%	118%	118%	109%	121%	116%	117%	106%	111%	101%	102%	110%
Cc1ccc(C2=C/C(=C/c3ccc(Br)cc3)C(=O)N2CCc2ccc(S(N)(=O)=O)cc2)cc1	100%	97%	90.6%	96.1%	100%	89.9%	89%	96%	97.1%	115%	104%	88.6%	93.4%	90.4%	90%	87.6%	101%	97.4%	101%	97.5%
CN(C)c1ccc(N=Nc2ccc3ccccc3c2)cc1	91.5%	79.9%	89.6%	110%	87.5%	82.1%	71.7%	92%	122%	73.7%	98.9%	82.6%	101%	69.5%	97.7%	87.8%	107%	93%	102%	99.1%
COc1ccc(C(C(=O)O)c2ccc(OC)cc2)cc1	113%	104%	121%	112%	117%	106%	106%	116%	107%	117%	105%	105%	128%	120%	128%	103%	104%	105%	110%	114%
O=C(O)c1cn(C2CC2)c2cc(N3CCN(Cc4c(O)ccc5ccccc45)CC3)c(F)cc2c1=O	21.9%	6.89% (active)	22%	-41.1% (active)	5.64% (active)	-8.22% (active)	19.7%	-21.9% (active)	29.5%	27.1%	3.75% (active)	58.4%	10.9%	43.6%	-29.2% (active)	47.1%	39.3%	-17.7% (active)	35.1%	47.6%
C=C(C)[C@@H]1CC[C@]2(C(=O)OC)CC[C@]3(C)[C@H](CC[C@@H]4[C@@](C)(CCc5nn[nH]n5)[C@H](C(=C)C)CC[C@]43C)[C@@H]12	-13.8% [100 µM] (active)	-19.9% [100 µM] (active)	9.71% [100 µM] (active)	-72.7% [100 µM] (active)	-59.3% [100 µM] (active)	-39.8% [100 µM] (active)	-25.3% [100 µM] (active)	2.03% [100 µM] (active)	-8.74% [100 µM] (active)	-62.9% [100 µM] (active)	0.51% [100 µM] (active)	14.5% [100 µM]	-52% [100 µM] (active)	-76.9% [100 µM] (active)	-78.3% [100 µM] (active)	-23.1% [100 µM] (active)	-35.2% [100 µM] (active)	-65% [100 µM] (active)	-5.16% [100 µM] (active)	-9.37% [100 µM] (active)
C=C(CN=[N+]=[N-])[C@@H]1CC[C@]2(C)[C@H](CC[C@@H]3[C@H]4[C@H]5OC(=O)[C@@]4(CCC5(C)C)CC[C@]32C)[C@@]1(C)CCC#N	82.2% [100 µM]	83.1% [100 µM]	96.9% [100 µM]	90.9% [100 µM]	73.5% [100 µM]	65% [100 µM]	70.2% [100 µM]	78.6% [100 µM]	87.9% [100 µM]	100% [100 µM]	98.2% [100 µM]	45.6% [100 µM]	90.1% [100 µM]	48.9% [100 µM]	108% [100 µM]	92.9% [100 µM]	96.7% [100 µM]	88% [100 µM]	77.2% [100 µM]	69.1% [100 µM]
CC1(C)CC[C@]2(C(=O)O)CC[C@]3(C)[C@H](CC[C@@H]4[C@@]5(C)CCC(=O)C(C)(C)[C@@H]5CC[C@]43C)[C@H]2[C@H]1OC(=O)C(F)(F)F	-62.4% [100 µM] (active)	-51.2% [100 µM] (active)	-65.6% [100 µM] (active)	-79.6% [100 µM] (active)	-66.1% [100 µM] (active)	-79.6% [100 µM] (active)	-71.2% [100 µM] (active)	-52.7% [100 µM] (active)	-72.7% [100 µM] (active)	-72% [100 µM] (active)	-53.4% [100 µM] (active)	1.66% [100 µM] (active)	-65% [100 µM] (active)	-62.3% [100 µM] (active)	-82.1% [100 µM] (active)	-92.4% [100 µM] (active)	-62.5% [100 µM] (active)	-86% [100 µM] (active)	-87% [100 µM] (active)	-35.2% [100 µM] (active)
O=S(=O)(c1ccc(N/N=C\c2ccccc2Cl)cc1)c1ccc(N/N=C/c2ccccc2Cl)cc1	86.8%	74.9%	94.2%	88%	71.2%	31.2%	84.8%	85.2%	98.4%	97.1%	92.1%	86.1%	94.6%	81.6%	106%	67.8%	89.6%	89.7%	92.1%	84.7%
COc1ccc(C(=O)CSc2nccc(Nc3ccc(C(=O)O)cc3)n2)cc1	99.2%	92.8%	106%	99.7%	103%	97.4%	92.9%	99.7%	103%	107%	107%	115%	93%	102%	99%	96.6%	104%	99.9%	96.6%	92.1%
CCN(CC)CC(C)Nc1ccc(C)c2sc3ccccc3c(=O)c12 (stereo not given)	65.9%	74.2%	91.8%	76.3%	19.5%	38.2%	64.8%	32.7%	53.1%	37.9%	82%	44.2%	65.2%	28.7%	39.5%	58.9%	76.2%	44.2%	0.527% (active)	3.81% (active)
COc1ccc(-c2cc(-c3ccccc3)nc(SCCCCCC(=O)NO)n2)cc1	61.7%	80.3%	74.3%	51.5%	51.9%	40.5%	10.1%	59.3%	88%	38.1%	61.2%	26.4%	21.5%	59.2%	39.2%	98.9%	60.4%	68.1%	36.5%	52%
Cc1ccc2c(c1)C(C)Cc1c(Cl)ncnc1N2C (stereo not given)	20.7%	-7.14% (active)	32.3%	17.5%	30.6%	28.9%	69%	16.4%	1.48% (active)	-56.1% (active)	79.8%	30.9%	14.6%	-31.9% (active)	4.04% (active)	22.6%	18.4%	29%	20.1%	15.1%
